Test results taken from PubChem BioAssay (Tox21).
Where “and” joins values, the source holds several entries; their conditions need not be identical. Identical values can stand only once. Results filed as inconclusive are left out. A call without a number means that no potency is given here. Where a structure was tested more than once in an assay, its records may differ in their call. Calls of active or inactive are those of the source. Unless noted, calls come from the whole dose curve; as a rule, active = well fitted curve in the direction sought with a large enough effect in the repeat runs; inconclusive = weak or mixed curves; inactive = no such curve, though single readings can be large; an effect the other way counts as inactive or inconclusive.

What was measured:
[1] = molecular target: Thyrotropin receptor (Homo sapiens) (UniProt P16473); experiment: qHTS assay to identify small molecule agonists of the thyroid stimulating hormone receptor (TSHR) signaling pathway (AID 1224843; calls by dose curve; note: nearly all actives have a fitted effect of over 45% in size; note: potency is the fitted concentration of half-maximal effect)
Sequence of Thyrotropin receptor (Homo sapiens) (P16473 whole entry, looked up): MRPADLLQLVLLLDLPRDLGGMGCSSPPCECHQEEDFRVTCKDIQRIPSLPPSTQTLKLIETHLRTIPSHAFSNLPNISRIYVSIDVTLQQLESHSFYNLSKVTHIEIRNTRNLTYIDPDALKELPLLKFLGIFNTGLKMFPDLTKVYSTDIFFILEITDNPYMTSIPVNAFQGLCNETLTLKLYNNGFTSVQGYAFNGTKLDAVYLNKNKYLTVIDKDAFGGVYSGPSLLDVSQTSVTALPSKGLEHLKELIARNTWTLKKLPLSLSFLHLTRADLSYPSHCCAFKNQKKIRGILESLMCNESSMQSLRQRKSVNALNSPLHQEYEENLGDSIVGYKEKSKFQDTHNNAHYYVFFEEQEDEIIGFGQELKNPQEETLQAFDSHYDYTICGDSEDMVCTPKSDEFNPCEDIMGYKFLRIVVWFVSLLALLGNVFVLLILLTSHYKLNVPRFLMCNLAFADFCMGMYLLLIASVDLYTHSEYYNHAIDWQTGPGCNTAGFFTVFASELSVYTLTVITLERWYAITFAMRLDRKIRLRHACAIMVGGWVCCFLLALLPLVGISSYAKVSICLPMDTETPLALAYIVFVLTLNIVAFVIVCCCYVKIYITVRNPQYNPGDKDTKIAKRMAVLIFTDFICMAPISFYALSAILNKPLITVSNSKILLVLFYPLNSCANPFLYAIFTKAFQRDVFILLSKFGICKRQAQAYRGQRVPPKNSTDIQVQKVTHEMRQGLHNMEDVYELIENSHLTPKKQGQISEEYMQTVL
In short: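 A cell-based cAMP HTRF format was run in TSHR-transfected HEK293 cells, 800 per well. Treatment: 30 min, room temperature. Detection: 1 h with labelled cAMP and anti-cAMP cryptate. Concentration-response over 15 points, three replicates.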

[2] = qHTS assay to identify small molecule agonists of the hypoxia (HIF-1) signaling pathway - cell viability counter screen (AID 1224844; calls by dose curve; note: nearly all actives have a fitted effect of over 50% in size; note: potency is the fitted concentration of half-maximal effect)
In short: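 CellTiter-Glo luminescence read-out, 30 min RT, taken in the same wells as the beta-lactamase HRE reporter assay; HRE-bla ME-180 cells, 0.5% dialyzed FBS, 17 hr compound treatment at 37C, 5% CO2.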

[3] = qHTS assay to identify small molecule agonists of H2AX (AID 1224845; active = well fitted activation curve with a large enough effect in the signal ratio in the repeat runs, not every such curve was filed as active; the % refers to the signal ratio; note: potency is the fitted concentration of half-maximal effect)
In short: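 Phospho-H2AX Ser139 measured by HTRF (ex 320 nm; em 665 and 620 nm) after 24 hr antibody incubation. Compounds, 15 concentrations, 0.76% DMSO, were applied to CHO-K1 cells for 3hr at 37C before lysis.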

[4] = qHTS assay to identify small molecule agonists of the hypoxia (HIF-1) signaling pathway (AID 1224846; active = well fitted activation curve with a large enough effect in the signal ratio in the repeat runs, not every such curve was filed as active; the % refers to the signal ratio)
In short: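 Beta-lactamase FRET read-out (CCF4-AM substrate) from ME-180 cells carrying an HRE-driven bla reporter, after 17 hrs compound exposure at 37C/5% CO2. Cells were seeded at 2,000 per well in 0.5% dialyzed FBS medium and preincubated 5 hrs.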

[5] = qHTS assay to identify small molecule agonists of H2AX - cell viability counter screen (AID 1224847; calls by dose curve; note: nearly all actives have a fitted effect of over 30% in size; note: potency is the fitted concentration of half-maximal effect)
In short: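 Cytotoxicity counter screen in wild-type CHO-K1 cells: a 3 hr compound treatment at 37C across 15 concentrations, followed by CellTiter-Glo luminescence to gauge viable cells.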

[6] = qHTS assay to identify small molecule antagonists of the estrogen related receptor (ERR) signaling pathway from Tox21 library (AID 1224848); note: nearly all actives have a fitted effect of over 50% in size; note: potency is the fitted concentration of half-maximal effect
In short: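 ERR cell line, 2,000 cells/well. 6 h settle, then compound (DMSO) added; 18 h at 37 C; ONE-Glo luminescence after 30 min RT.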

[7] = qHTS assay to identify small molecule agonists of the estrogen related receptor (ERR) signaling pathway from Tox21 library (AID 1224849; calls by dose curve; note: nearly all actives have a fitted effect of over 15% in size); details: ERR reporter cell line, ONE-Glo luciferase, 18 h
In short: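 Luminescence readout (ONE-Glo, 30 min RT) after 18 h compound exposure at 37 C of NTP-supplied ERR reporter cells; cells were plated 6 h before compound addition by pin tool.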

[8] = qHTS RealTime-Glo MT Cell Viability Assay in HepG2 cells - 24 hour (AID 1224867); note: nearly all actives have a fitted effect of over 50% in size; note: potency is the fitted concentration of half-maximal effect
In short: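 Tox21 10K library screened in qHTS format on HepG2 cells carrying RealTime-Glo reagents. Compounds were added after a 5 h preincubation, and the luminescent signal from continuous culture was measured repeatedly during 40 h treatment.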

[9] = qHTS RealTime-Glo MT Cell Viability Assay in HEK293 cells - 32 hour (AID 1224868); note: nearly all actives have a fitted effect of over 50% in size; note: potency is the fitted concentration of half-maximal effect
In short: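 Luminescence generated by NanoLuc from substrate produced by living HEK293 cells served as the viability signal. Each value reflects the reading at its stated time point during continuous 40 h compound exposure at 37 C.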

[10] = A CellTox Green Cytotoxicity Assay to monitor cytotoxicity in HEK293 cells - 0 hour (AID 1224869); note: nearly all actives have a fitted effect of over 50% in size
In short: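 Read-out: fluorescence of a cell-impermeant cyanine dye staining DNA of dead cells, proportional to cytotoxicity. HEK293, 600 cells/well with reagent, compound (23 nL DMSO) added after 5 h; reads at 0, 8, 16, 24, 32, 40 h.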

CCOc1ccc(NC(C)=O)cc1
Potency [1]: inactive
Potency [2]: inactive
Potency [3]: inactive
outcome [4]: inactive
Potency [5]: inactive
Potency [6]: inactive
activity change, positive = activation ([7]; at 42.5 µM (top of the series)): 9.79% (inactive)
activity change, positive = activation ([7]; at 92.4 µM (top of the series)): 9.07% (inactive) and -21.8% (inactive)
Potency [8]: inactive
Potency [9]: inactive and 24.5 µM (active)
Potency [10]: inactive

Cc1ncc([N+](=O)[O-])n1CCO
Potency [1]: inactive
Potency [2]: inactive
Potency [3]: inactive
Potency [5]: inactive
Potency [6]: inactive
activity change, positive = activation ([7]; at 42.5 µM (top of the series)): 4.15% (inactive)
activity change, positive = activation ([7]; at 92.4 µM (top of the series)): 5.04% (inactive) and 2.17% (inactive)
Potency [8]: inactive
Potency [9]: inactive
Potency [10]: inactive

CC/C(=C(\c1ccccc1)c1ccc(OCCN(C)C)cc1)c1ccccc1
Potency [1]: inactive
Potency [2]: 24.8 µM (active) [middle of 4 runs]
Potency [3]: 50.5 µM (active)
Potency [5]: 80.7 µM (active) [middle of 5 runs]
Potency [8]: 38.9 µM (active) [middle of 4 runs]
Potency [9]: 22.1 µM (active) [middle of 5 runs]
Potency [10]: inactive

CCCCCCCC(=O)OCC(COC(=O)CCCCCCC)OC(=O)CCCCCCC
Potency [1]: inactive
Potency [2]: inactive
Potency [3]: inactive
outcome [4]: inactive
Potency [5]: inactive
Potency [8]: inactive
Potency [9]: inactive
Potency [10]: inactive

C=CCc1ccc(O)c(OC)c1
Potency [1]: inactive
Potency [2]: inactive
Potency [3]: inactive
outcome [4]: inactive
Potency [5]: inactive
Potency [8]: inactive
Potency [9]: inactive
Potency [10]: inactive

CC(=O)C(=O)O
Potency [1]: inactive
Potency [2]: inactive
Potency [3]: inactive
outcome [4]: inactive
Potency [5]: inactive
Potency [8]: inactive
Potency [9]: inactive
Potency [10]: inactive

NC1CCCCC1
Potency [1]: 194 nM (active) and inactive
Potency [2]: inactive
Potency [3]: inactive
outcome [4]: inactive
Potency [5]: inactive
Potency [8]: inactive
Potency [9]: inactive
Potency [10]: inactive

CCCCC(CC)C(=O)O (centres undefined)
Potency [1]: inactive
Potency [2]: inactive
Potency [3]: inactive
outcome [4]: inactive
Potency [5]: inactive
Potency [8]: inactive
Potency [9]: inactive
Potency [10]: inactive

O=C1NS(=O)(=O)c2ccccc21
Potency [1]: inactive
Potency [2]: inactive
Potency [3]: inactive
outcome [4]: inactive
Potency [5]: inactive
Potency [8]: inactive
Potency [9]: inactive
Potency [10]: inactive

CC(=O)Nc1c(I)c(NC(C)=O)c(I)c(C(=O)O)c1I
Potency [1]: inactive
Potency [2]: inactive
Potency [3]: inactive
Potency [5]: inactive
Potency [8]: inactive
Potency [9]: inactive
Potency [10]: inactive

Oc1ccccc1
Potency [1]: inactive
Potency [3]: inactive
outcome [4]: inactive
Potency [5]: inactive
Potency [8]: inactive
Potency [9]: inactive
Potency [10]: inactive

O=C(O)c1ccccc1
Potency [1]: inactive
Potency [3]: inactive
outcome [4]: inactive
Potency [5]: inactive
Potency [8]: inactive
Potency [9]: inactive
Potency [10]: inactive

COc1ccc2cc(S(=O)(=O)N[C@H](CC(=O)N[C@H](Cc3ccc(CN4[C@H](C)CCC[C@@H]4C)cc3)C(=O)N(C)C(C)C)c3ccc4c(c3)OCO4)ccc2c1
Potency [1]: inactive
Potency [2]: 10.4 µM (active)
Potency [6]: 25.8 µM (active)
activity change, positive = activation ([7]; at 92.4 µM (top of the series)): -76% (inactive)
Potency [8]: 52 µM (active)
Potency [9]: 26.1 µM (active)
Potency [10]: inactive

CN(C)CCOC(c1ccccc1)c1ccccc1
Potency [1]: inactive
Potency [3]: inactive
Potency [5]: inactive
Potency [8]: inactive
Potency [9]: inactive
Potency [10]: inactive

O=CC(=O)c1ccccc1
Potency [1]: 27.3 µM (active)
outcome [4]: inactive
Potency [6]: inactive
activity change, positive = activation ([7]; at 92.4 µM (top of the series)): -0.129% (inactive)
Potency [8]: inactive
Potency [9]: inactive
Potency [10]: inactive

Nc1ccc(S(N)(=O)=O)cc1
Potency [1]: inactive
Potency [3]: inactive
outcome [4]: inactive
Potency [5]: inactive
Potency [8]: inactive
Potency [9]: inactive
Potency [10]: inactive

O=C1c2c(O)cccc2Cc2cccc(O)c21
Potency [1]: inactive
Potency [3]: inactive
Potency [5]: inactive
Potency [8]: inactive
Potency [9]: inactive
Potency [10]: inactive

CCCCC1(COC(=O)CCC(=O)O)C(=O)N(c2ccccc2)N(c2ccccc2)C1=O
Potency [1]: inactive
Potency [3]: inactive
Potency [5]: inactive
Potency [6]: inactive
activity change, positive = activation ([7]; at 42.5 µM (top of the series)): -6.77% (inactive)
activity change, positive = activation ([7]; at 92.4 µM (top of the series)): 3.58% (inactive) and -11.1% (inactive)
Potency [8]: inactive
Potency [9]: inactive
Potency [10]: inactive

Cc1cc(C)nc(NS(=O)(=O)c2ccc(N)cc2)n1
Potency [1]: inactive
Potency [3]: inactive
outcome [4]: inactive
Potency [5]: inactive
Potency [8]: inactive
Potency [9]: inactive
Potency [10]: inactive

O=C(Nc1ncc([N+](=O)[O-])s1)c1cccs1
Potency [1]: inactive
Potency [3]: inactive
Potency [5]: 24.7 µM (active)
Potency [6]: inactive
activity change, positive = activation ([7]; at 42.5 µM (top of the series)): 14.6% (active)
Potency [8]: inactive
Potency [9]: inactive
Potency [10]: inactive

CS(=O)(=O)OCCCCOS(C)(=O)=O
Potency [1]: inactive
Potency [3]: inactive
outcome [4]: inactive
Potency [5]: inactive
Potency [6]: inactive
activity change, positive = activation ([7]; at 42.5 µM (top of the series)): -0.0445% (inactive)
activity change, positive = activation ([7]; at 92.4 µM (top of the series)): -6.97% (inactive) and 6.13% (inactive)
Potency [8]: inactive
Potency [9]: inactive
Potency [10]: inactive
